Unmarked numbers belong to inactive results.
Columns and labels:
Conditions in all cases: 60 µM; 5 days; temperature: 20 °C
[1] = test system: Meloidogyne hapla J2; test: proportion of mobile M. hapla J2 relative to DMSO control (fraction of DMSO control); higher = more viable, less nematicidal, active = 0.7 or less
Outline: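 Compound was pinned to 60 µM final (0.6% v/v DMSO) into 96-well wells, each holding about 25 M. hapla J2 in distilled water. Plates were sealed and shaken for 5 days at 20 °C and 200 rpm, then given 2 µL 1 M NaOH per well. Microscopic mobility scores were normalised to the mean of the plate's own DMSO wells, eight per plate, with two biological replicates averaged.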

[2] = test system: Caenorhabditis elegans dauer (daf-2(e1370)); test: proportion of mobile C. elegans dauer larvae relative to DMSO control (fraction of DMSO control); higher = more viable, less nematicidal, active = 0.63 or less; extreme values may be limits of the assay
Outline: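 Synchronized C. elegans daf-2(e1370) larvae were held at 25 °C for 48 h on MYOB plates with E. coli OP50 to form dauers, and about 20 dauers were added per 96-well well in liquid NGM. Compound was pinned to 60 µM final (0.6% v/v DMSO), and sealed plates were shaken at 200 rpm for 5 days at 20 °C. The proportion of mobile worms was scored under a dissection microscope relative to DMSO controls and averaged over two biological replicates.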

[3] = test system: Ditylenchus dipsaci; test: proportion of mobile D. dipsaci (mixed stage) relative to DMSO control (fraction of DMSO control); higher = more viable, less nematicidal, active = 0.86 or less; extreme values may be limits of the assay
Outline: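 Mobility values are relative to DMSO controls and are averages of two biological replicates. For each well of a 96-well plate, about 20 D. dipsaci worms, grown on pea plants in Gamborg B-5 agar and funnel-extracted into water, were dispensed in distilled water. Plates received pinned compound at 60 µM final with 0.6% v/v DMSO and were sealed and shaken at 200 rpm for 5 days at 20 °C before 2 µL 1 M NaOH was added and mobile worms were scored by microscope.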

Row | Compound | proportion of mobile M. hapla J2 [1] | proportion of mobile C. elegans dauer larvae [2] | proportion of mobile D. dipsaci [3]
1 | Cc1ccc(OCc2nc(-c3ccccc3Cl)no2)cc1C | 1.04 | 1 | 1
2 | COc1cccc(-c2nc(-c3ccc(Br)cc3)no2)c1 | 0.997 | 0.6 (active) | 1
3 | COc1ccc(-c2nnc(SCC(=O)Nc3ccc(C(C)C)cc3)o2)cc1 | 0.967 | 1 | 1
4 | Cc1cc(C)nc(SCc2nc(-c3ccccc3)no2)n1 | 1.05 | 1 | 1
5 | O=C(CSc1nnc(-c2cccc(Br)c2)o1)NC1CCCCC1 | 0.778 | 1 | 1
6 | COc1ccccc1NC(=O)CSc1nnc(-c2ccccc2)o1 | 1.04 | 1 | 1
7 | CCOc1cc(-c2nc(-c3cccnc3)no2)cc(OCC)c1OCC | 1.05 | 1 | 1
8 | FC(F)(F)c1cccc(-c2noc(-c3cccs3)n2)c1 | 0.893 | 1 | 1
9 | O=C(CSc1nnc(-c2cccc(Cl)c2)o1)NC1CCCCC1 | 0.874 | 1 | 1
10 | Cc1ccccc1-c1nnc(SCc2ccc(F)cc2)o1 | 0.939 | 1 | 1
11 | CC(C)(C)c1ccc(-c2nnc(SCc3cccc(C#N)c3)o2)cc1 | 1.05 | 1 | 1
12 | CCOc1ccccc1-c1nnc(SCC(=O)Nc2ccccc2)o1 | 0.907 | 1 | 1
13 | Cc1ccc(-c2nnc(SCC(=O)Nc3c(C)cc(C)cc3C)o2)cc1 | 0.979 | 1 | 1
14 | Clc1ccc(-c2nc(-c3cccnc3)no2)c(Cl)c1 | 1.04 | 0.625 (active) | 1
15 | O=C(CSc1nnc(-c2ccccc2Cl)o1)Nc1ccccn1 | 0.946 | 1 | 1
16 | CC(=O)c1c(C)cc(C)c(CSc2nnc(-c3ccco3)o2)c1C | 0.906 | 1 | 1
17 | Cc1ccccc1-c1nc(-c2ccccc2Cl)no1 | 0.985 | 1 | 1
18 | Brc1ccc(-c2noc(CSc3ccccc3)n2)cc1 | 1.09 | 1 | 1

Source: the supplement of paper PMC11219838
